Assay results from paper PMC5540273 (PLoS ONE, 2017).

Assays:
Conditions in all cases: concentration: 1 μM, replicates: in singlicate; n = 1
MYO3A = test system: MYO3A
MYO3B = test system: MYO3B
NDR1 = test system: T1, NDR1
T1 construct: gene STK38

NDR2 = test system: NDR2
NEK10 = test system: NEK10
NEK11 = test system: NEK11
NEK1 = test system: NEK1
NEK2 = test system: NEK2
NEK3 = test system: NEK3
NEK4 = test system: NEK4
NEK5 = test system: NEK5
NEK6 = test system: NEK6
NEK7 = test system: NEK7
NEK9 = test system: NEK9
NIK = test system: T2, NIK
T2 construct: gene MAP3K14

NIM1 = test system: T3, NIM1
T3 construct: gene MGC42105

NLK = test system: NLK
OSR1 = test system: T4, OSR1
T4 construct: gene OXSR1

PAK1 = test system: PAK1
PAK2 = test system: PAK2
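Note: KINOMEscan kinase panel screen.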

SMILES	%Inh (MYO3A)	%Inh (MYO3B)	%Inh (NDR1)	%Inh (NDR2)	%Inh (NEK10)	%Inh (NEK11)	%Inh (NEK1)	%Inh (NEK2)	%Inh (NEK3)	%Inh (NEK4)	%Inh (NEK5)	%Inh (NEK6)	%Inh (NEK7)	%Inh (NEK9)	%Inh (NIK)	%Inh (NIM1)	%Inh (NLK)	%Inh (OSR1)	%Inh (PAK1)	%Inh (PAK2)
CCn1c(-c2ccccc2)nc2cnccc21 [SB-733416]	28%	0%	0%	0%	17%	5%	0%	0%	9%	35%	0%	13%	0%	0%	0%	16%	11%	1%	23%	11%
COc1ccc(-c2coc3ccc(-c4nnc(C)o4)cc23)cc1	0%	12%	8%	9%	47%	0%	0%	0%	21%	17%	0%	0%	0%	0%	0%	0%	0%	1%	23%	0%
Cc1ccc(-c2nc(Nc3ccncc3)c3ccccc3n2)s1 [GSK189015]	0%	0%	0%	0%	4%	0%	0%	20%	5%	0%	9%	1%	16%	15%	4%	0%	53%	9%	11%	11%
COc1cccc(NC(=O)Nc2ccc(C)c(-c3ccc(C(=O)Nc4ccncc4)cc3)c2)c1 [GSK1398474]	0%	0%	51%	0%	47%	0%	25%	0%	7%	15%	2%	3%	0%	12%	0%	0%	30%	6%	29%	16%
O=C(Nc1n[nH]c2nc(-c3ccco3)c(Br)cc12)C1CCN(Cc2ccccc2)C1.O=C(O)[C@H](O)[C@@H](O)C(=O)O (stereo not drawn) [SB-742034]	17%	7%	8%	17%	0%	1%	0%	5%	47%	8%	0%	1%	11%	0%	0%	0%	0%	5%	3%	35%
CS(=O)(=O)Cc1ccc(Nc2nccc(-c3c(-c4cccc(NC(=O)C5CCCCC5)c4)nn4ncccc34)n2)cc1 [GSK350559]	0%	0%	0%	17%	22%	15%	0%	10%	32%	25%	15%	4%	18%	0%	0%	32%	1%	22%	7%	8%
CNCc1ccc2nc(NC(=O)c3ccc(C(C)(C)C)cc3)cn2c1	2%	0%	34%	3%	20%	34%	28%	2%	18%	7%	0%	2%	10%	3%	28%	3%	1%	22%	7%	26%
O=C(Nc1n[nH]c2cc(-c3ccsc3)ccc12)C1CC1 [SB-732932]	12%	0%	18%	0%	0%	41%	0%	21%	24%	3%	0%	12%	6%	0%	26%	5%	46%	27%	9%	45%
COc1cc2ncnc(Nc3cccc(Br)c3)c2cc1OC.Cl [GI230329]	20%	0%	26%	12%	21%	41%	0%	0%	6%	0%	11%	0%	0%	4%	29%	26%	33%	16%	29%	20%
Cc1cnc(N)c(/C=C/c2cncc(C(=O)NCCc3ccc(Cl)cc3Cl)c2)c1.Cl [GSK190937]	6%	0%	21%	21%	13%	0%	5%	10%	0%	0%	9%	0%	0%	0%	10%	18%	7%	0%	4%	10%
COC(=O)C(Cc1ccccc1)NC(=O)NC1CCN(c2ccnc(Nc3ccc(F)cc3)n2)C1 (stereo not drawn) [GSK1379714]	0%	20%	13%	14%	14%	44%	0%	0%	1%	0%	12%	0%	0%	17%	50%	33%	6%	5%	9%	5%
CC(C)c1ccc(O)cc1Nc1ccnc2ccc(C(F)(F)F)cc12 [GW482059]	0%	0%	0%	0%	0%	22%	0%	2%	0%	0%	0%	0%	0%	0%	0%	0%	0%	1%	0%	6%
